Compound activity deposited in PubChem by National Center for Advancing Translational Sciences (NCATS).
In the library only some 10% were active in any assay of this set; here they are far more common.
Pf growth 48h: P. falciparum growth inhibition at 48 hours (one generation); P. falciparum luciferase growth in erythrocytes, 48 h; Potency, µM (titrated, usually from 28.7 µM), without a hit: top-dose activity change, negative = inhibition, actives largely listed as inhibitors; 5.9% of 310,000 active; AID 504832; note: % is set by controls: 0 for no effect and ±100 for the full control effect
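Compounds are pin-transferred into medium, infected erythrocytes (2% hematocrit, 0.1% parasitemia final) are added, and plates sit one parasite generation at 37 C in 5% CO2. Detection reagent is then added and luminescence measured.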
NS1 inh: inhibitors of influenza NS1 protein function | 0.4% of 270,000 active | Potency, µM (titrated, usually from 46.1 µM), without a hit: at the top dose activity, positive = more growth | AID 2326; calls by dose curve; note: actives are rising curves; nearly all actives have a fitted effect of over 50% in size
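A cell-based growth assay was used: compounds that relieve NS1-induced slow growth of budding yeast raise OD600. Assay medium was yeast nitrogen base with ammonium sulphate and -URA supplement, pH 6.0, with 2% galactose.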
SARS PLpro yeast: inhibitors of SARS-CoV papain-like protease in yeast | AID 485353 | 0.19% of 330,000 active | Potency, µM (titrated, usually from 32.9 µM), inactives show at the highest dose activity, positive = growth rescue, hits mostly activators | S. cerevisiae expressing SARS-CoV PLpro, growth rescue; calls by dose curve; note: 0% is about no effect; nearly all actives have a fitted effect of over 55% in size
Pf growth 96h: P. falciparum growth inhibition at 96 hours. AID 504834. P. falciparum luciferase reporter growth, 96 h. Potency, µM (highest dose often 28.7 µM), inactives show at the highest dose activity change, negative = inhibition, hits mostly inhibitors. 6.9% of 320,000 active; note: % is set by controls: 0 for no effect and ±100 for the full control effect
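Two-generation exposure (96 h) targets delayed-death phenotype. Reporter parasites carrying integrated firefly luciferase, in red cells at 2% hematocrit and 0.05% parasitemia final, kept at 37 C, 5% CO2; luminescence loss indicates inhibition.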
* hit, by the source's call; [ ] = another dose, or the depositor's remark. Unless noted, calls come from the whole dose curve; as a rule, active = well fitted inhibition curve with a large enough effect; inconclusive = small, poorly fitted or top-dose-only effect, or another doubt; inactive = no such curve, though single readings can be large or run the other way. Potency is the fitted concentration of half-maximal effect.

CCCN1CCC(NCc2cn(C)nc2-c2ccc(Oc3ccccc3)cc2)CC1 was read as Pf growth 48h 1.7µM*, NS1 inh 1%, SARS PLpro yeast 0% and Pf growth 96h inconclusive.
For CSc1nc2n(n1)C(C)C1=C(CCCC1=O)N2 (stereo unspecified) the results were Pf growth 48h 3%, SARS PLpro yeast -1% and Pf growth 96h 2.9µM*.
Screening O=C(Cc1ccccc1[N+](=O)[O-])N1CCc2ccccc2C1 returned Pf growth 48h 0%, NS1 inh -5%, SARS PLpro yeast -2% and Pf growth 96h 1.2µM*.
For CCOC(=O)C1(Cc2ccccc2Cl)CCN(C(=O)c2cc(C)on2)CC1 the results were Pf growth 48h -21%, NS1 inh -13%, SARS PLpro yeast 0% and Pf growth 96h inconclusive.
`CCCc1ccc(C2C3=C(CC(C)(C)CC3=O)NC3=C2C(=O)c2ccccc23)cc1` (stereo unspecified) gave Pf growth 48h 9.3µM*, NS1 inh inconclusive, SARS PLpro yeast 2% and Pf growth 96h 3.3µM*.
For Cc1ccc(S(=O)ON2CCC(C(=O)O)(c3ccccc3)CC2)cc1 (stereo unspecified) the results were NS1 inh -5%.
For CC(=O)Nc1cccc(N2C(=O)CC(N3CCC(C(=O)N4CCCCC4)CC3)C2=O)c1 (stereo unspecified) the results were Pf growth 48h 5%, NS1 inh 0% and SARS PLpro yeast 0%.
O=C(O)CCC(=O)Nc1ccccc1Oc1ccccc1 was read as Pf growth 48h 4%, NS1 inh -1%, SARS PLpro yeast 0% and Pf growth 96h -4%.
For CCOP(=O)(OCC)c1nc(/C=C/c2ccccc2)oc1NCc1ccc(OC)cc1 the results were NS1 inh 16%, SARS PLpro yeast -14% and Pf growth 96h inconclusive.
Screening CCOC(=O)c1ccc(NC(=O)CCc2nc(-c3ccccc3)no2)cc1 returned Pf growth 48h 0%, NS1 inh -59%, SARS PLpro yeast -8% and Pf growth 96h 13µM*.
Cn1c(C(=O)N2CCOCC2)cc2c(=O)n3ccccc3nc21 was read as Pf growth 48h 13%, NS1 inh 8%, SARS PLpro yeast 1% and Pf growth 96h 28%.
`N#Cc1ccccc1OCC(=O)NCC(c1ccc(F)cc1)N1CCOCC1` (stereo unspecified) gave Pf growth 48h inconclusive, SARS PLpro yeast -3% and Pf growth 96h -21%.
Cn1c(SCC(=O)O)nnc1-c1ccc2ncccc2c1 was read as Pf growth 48h 43%, NS1 inh 8%, SARS PLpro yeast 0% and Pf growth 96h 22%.
`COc1ccc(-c2csc(NC(=O)Nc3ccccc3)n2)cc1` gave NS1 inh 3%, SARS PLpro yeast 5% and Pf growth 96h -3%.
Screening O=[N+]([O-])c1ccc(Cl)c(C[n+]2cccc3ccccc32)c1 returned Pf growth 48h inconclusive, NS1 inh 22%, SARS PLpro yeast 1% and Pf growth 96h 30%.
Screening CC(=O)N(c1ccc(Cl)cc1)c1c[nH]c2ccccc12 returned Pf growth 48h 12µM*, NS1 inh 2%, SARS PLpro yeast 55% and Pf growth 96h 6.6µM*.
CC(CN(C)C)CN1c2ccccc2Sc2ccccc21 (stereo unspecified) was read as Pf growth 48h 13µM* and Pf growth 96h inconclusive.
`CCOC(=O)N1CCC(NC(=O)CCc2c(C)nc3c(c(C)nn3C(C)(C)C)c2C)CC1` gave Pf growth 48h 12µM*, NS1 inh -15%, SARS PLpro yeast 13% and Pf growth 96h 57%.
Screening O=C(NC12CC3CC(CC(C3)C1)C2)c1ccc([N+](=O)[O-])o1 returned Pf growth 48h 5.2µM*, NS1 inh -84%, SARS PLpro yeast -14% and Pf growth 96h inconclusive.
Screening O=C(Nc1nc(-c2cc3ccccc3o2)cs1)c1ccc(S(=O)(=O)N2CCCC2)cc1 returned Pf growth 48h -28%, NS1 inh 3%, SARS PLpro yeast -12% and Pf growth 96h 13µM*.
COc1ccccc1NC(=S)N(Cc1ccccc1)Cc1ccccn1 was read as Pf growth 48h 25%, NS1 inh -24%, SARS PLpro yeast 16% and Pf growth 96h inconclusive.
Cc1ccc(CN2CCN(Cc3ccccc3F)CC2)cc1 was read as Pf growth 48h -10%[1.15 µM], NS1 inh 5%, SARS PLpro yeast 1% and Pf growth 96h 56%[5.75 µM].
O=C(COc1ccc(F)cc1)N1CCC(c2ccccc2)C1 (stereo unspecified) was read as Pf growth 48h 157%, NS1 inh -8%, SARS PLpro yeast -19% and Pf growth 96h inconclusive.
For Cc1ccc(S(=O)(=O)N2CCN(Cc3cc(=O)n4ccccc4n3)CC2)c(C)c1 the results were Pf growth 48h inconclusive, SARS PLpro yeast -2% and Pf growth 96h inconclusive.
Screening CCN(Cc1ccc(NC(C)=O)cc1)CC1CCCN(CCc2cccc(F)c2)C1 (stereo unspecified) returned Pf growth 48h inconclusive, NS1 inh 3%, SARS PLpro yeast 30% and Pf growth 96h inconclusive.
`CCCCC(=O)NC(=S)NNC(=O)CC#N` gave Pf growth 48h -3%, NS1 inh -4% and SARS PLpro yeast 1%.
Screening COCc1cc([C@@H]2C[C@H]3CN(c4ccccc4)C(=O)[C@]34CCCN24)ccc1OC returned Pf growth 48h 10µM*, NS1 inh 3%, SARS PLpro yeast 1% and Pf growth 96h inconclusive.
Screening O=C(Cc1ccccc1)Nc1cc(C(=O)c2ccccc2)ccc1N1CCOCC1 returned NS1 inh -48%, SARS PLpro yeast -11% and Pf growth 96h 5.2µM*.
`Cc1ccn2c(C(=O)CSc3ccccc3Cl)c(C)nc2c1` gave Pf growth 48h 3.7µM*, NS1 inh 3%, SARS PLpro yeast -2% and Pf growth 96h inconclusive.
`COc1ccc(S(=O)(=O)N(C)C[C@H]2Oc3ccc(NC(=O)C4CC4)cc3C(=O)N([C@H](C)CO)C[C@@H]2C)cc1` gave SARS PLpro yeast -1%.
`CC(Sc1nnnn1-c1ccccc1)C(=O)Nc1ccccc1-c1ccccc1` (stereo unspecified) gave Pf growth 48h inconclusive, NS1 inh inconclusive, SARS PLpro yeast 5% and Pf growth 96h 2.9µM*.
`O=C(NCCn1cccn1)C1CCC(=O)N(CCc2ccccc2)C1` (stereo unspecified) gave Pf growth 48h 6%, NS1 inh 16%, SARS PLpro yeast 2% and Pf growth 96h 13µM*.
COc1ccc(NC(=O)c2ccco2)cc1NC(=O)COc1ccccc1 was read as Pf growth 48h -16%, NS1 inh -17%, SARS PLpro yeast -13% and Pf growth 96h -13%.
